According to PubChem BioAssay AID687 (PCMD, 2007):
Screen size: about 33,000 compounds; about 95 (0.3%) were called active. This is one part of a sample in which actives are shown more often than they occur.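 Rule for the calls: active = inhibition above 40% in the primary screen; inactive = the rest.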

Molecular target: Coagulation factor XI (Homo sapiens) (UniProt P03951)
Assay: human FXIa protease inhibitors, primary screen, biochemical, single compound per well (AID 687);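 note: 0% = enzyme without compound and 100% = blank wells lacking enzyme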
Conditions: purified human FXIa, fluorogenic AMC substrate cleavage; at 10 µM; active compounds read high

Chain of Coagulation factor XI (Homo sapiens) (P03951 19-387 limits assumed): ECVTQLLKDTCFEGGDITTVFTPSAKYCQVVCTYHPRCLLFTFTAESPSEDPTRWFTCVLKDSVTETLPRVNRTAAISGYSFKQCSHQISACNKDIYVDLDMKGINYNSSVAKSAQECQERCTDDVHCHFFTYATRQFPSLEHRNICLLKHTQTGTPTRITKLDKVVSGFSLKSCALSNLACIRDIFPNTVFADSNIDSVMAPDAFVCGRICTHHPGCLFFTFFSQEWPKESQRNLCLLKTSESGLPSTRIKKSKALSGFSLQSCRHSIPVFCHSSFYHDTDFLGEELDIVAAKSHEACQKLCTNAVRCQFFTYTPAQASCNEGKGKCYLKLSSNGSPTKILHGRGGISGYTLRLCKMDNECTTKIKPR
Chain of Coagulation factor XI (Homo sapiens) (P03951 388-625 limits assumed): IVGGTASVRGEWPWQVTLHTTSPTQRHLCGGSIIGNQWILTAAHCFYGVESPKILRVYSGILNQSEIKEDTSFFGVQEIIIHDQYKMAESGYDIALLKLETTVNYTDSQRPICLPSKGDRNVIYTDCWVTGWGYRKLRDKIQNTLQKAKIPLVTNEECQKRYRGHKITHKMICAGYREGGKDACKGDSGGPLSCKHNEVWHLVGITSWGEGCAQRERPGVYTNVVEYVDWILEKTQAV

inhibition, inactive:
O=c1c2ccccc2nc2n1C1(CCCCC1)Cc1ccccc1-2 -5.48%
CCCOc1ccc(C2NC(=O)NC(c3ccccc3)=C2C(C)=O)cc1OCC (stereo not drawn) -6.35%
O=C(NCCOc1ccccc1)c1ccccc1 -5.53%
O=P(c1ccc2c(c1)OCCO2)(N1CCOCC1)N1CCOCC1 2.3%
Cc1ccccc1N1CCN(CCCOc2ccc3c(C)cc(=O)oc3c2)CC1 3.75%
Cc1ccc(CNC(=O)C2CCCN2C(=O)NCc2ccccc2)cc1 (stereo not drawn) 26.7%
Cc1ccc(CNC(=O)CCNS(=O)(=O)c2cccc3nonc23)cc1 -10.4%
O=C(CN1CCSCC1)N/N=C/c1ccc(F)cc1 -8.31%
CCOc1c(Cl)cc(/C=N/O)cc1OC -2.81%
Cc1cc(C(=O)Nc2c(C)nn(Cc3ccccc3)c2C)on1 9.91%
CCNC(=O)N1CCNC(=O)C1CC(=O)Nc1ccc(C(=O)OCC)cc1 (stereo not drawn) -0.73%
COc1ccc(-n2nc3c(c2NC(=O)Cc2cccc(C)c2)CS(=O)C3)cc1 (stereo not drawn) 4.35%
Cc1cccc(Cn2c(SCCO)nc3c2c(=O)n(C)c(=O)n3C)c1 -5.34%
COc1ccc(-c2cc3nc(C)c(CCC(=O)NC(C)CCc4ccco4)c(C)n3n2)c(OC)c1 (stereo not drawn) 0.38%
COc1ccc(N/N=C2/CCCCC2=O)cc1 19.4%
CCCCSc1[nH]c(=O)c(C(=O)OCC)cc1C#N -3.65%
CCOc1ccccc1NC(=O)Nc1cc(OC)ccc1OC -0.13%
C/C(=N\NS(=O)(=O)c1ccc(Br)cc1)c1cccs1 7.3%
CC(C)(C)c1cc(=O)n2c(nc3ccccc32)[nH]1 2.42%
O=C(NCc1ccc2c(c1)OCO2)C12CC3CC(CC(C3)C1)C2 -3.87%
CCOC(=O)c1cnc(SCC(=O)Nc2ccccc2C(=O)OC)nc1N -1.2%
CCOc1ccc(C(=O)Nc2ccncc2)cc1 -1.05%
Cc1nnc(SCC(=O)N2CCc3ccccc3C2)s1 21.3%
CCOC(=O)C1=C(C)NC2=C(C(=O)CC(C)(C)C2)C1c1ccsc1 (stereo not drawn) 1.22%
Cc1ccc(S(=O)(=O)c2c(COC(=O)c3cccc(Cl)c3)c(-c3ccccc3)nn2C)cc1 6.1%
O=c1nc(N2CCOCC2)nc2n1CCO2 0.16%
COC(=O)c1ccc(Sc2ccc(F)cc2)c(N)c1 1.93%
c1ccc2[nH]c(NCCN3CCOCC3)nc2c1 -1.88%
Cc1ccnc(NC(=O)c2ccc(NC(=O)c3ccco3)cc2)c1 1.44%
O=C(CSCc1ccccc1)N1CCc2ccccc21 1.56%
C=CCn1c(SCc2c(C)noc2C)nc2sc3c(c2c1=O)CCC(C)C3 (stereo not drawn) -0.06%
CCCC(C(=O)NCc1ccco1)N(C(=O)CNS(=O)(=O)c1ccccc1)C1CCCC1 (stereo not drawn) -1.8%
OCCN1CCOCCOCCN(CCO)CCN(CCO)CC1 29.9%
Cn1nnnc1SCC(=O)N1CCN(C(c2ccccc2)c2ccccc2)CC1 -3.99%
CCC(=O)N(Cc1ccccc1)c1ccccn1 -8.8%
O=C(c1ccc(CN2CCOCC2)cc1)N1CCN(c2ccccc2F)CC1 3.59%
Cc1[nH]n(-c2ccc(Cl)cc2)c(=O)c1/C=N/n1c(C)nc2ccccc2c1=O 4.91%
Cc1cc(C(F)(F)F)n2ncc(-c3ccccc3)c2n1 -2.08%
COc1ccccc1N(C(=O)Cn1nnc2ccccc21)C(C(=O)NCc1ccco1)c1ccc(C)o1 (stereo not drawn) -1.36%
COC(=O)c1ccc(CSc2ccc3nnc(-c4ccccc4)n3n2)o1 1.01%
COc1ccc(CN2CCn3ncc(C(=O)Nc4ccc(Cl)cc4Cl)c3C2=O)cc1 8.32%
S=c1nccc(-c2cc(Cl)sc2Cl)[nH]1 3.11%
CCOC(=O)c1cnc2sccn2c1=O 6.51%
O=C(CCN1c2ccccc2Sc2ccccc21)Nc1ccccc1 -11.6%
COC(=O)c1cccc(N(C(=O)c2ccco2)C(C(=O)NC2CCCC2)c2ccco2)c1 (stereo not drawn) -11.4%
CCOc1ccc(C(O)Cc2nc3ccccc3n2C)cc1 (stereo not drawn) 4.61%
CC1(C)CC(=O)NC=C(c2ccccc2)C1 2.57%
O=C(Cc1c(F)cccc1Cl)N1CCN(C(=O)c2ccco2)CC1 2.75%
Cc1cc(C(=O)OC(C)C(=O)Nc2cccc(S(=O)(=O)N3CCOCC3)c2)c(C)o1 (stereo not drawn) -5.93%
COc1cc2c(cc1OC)C(C(C)C)=NC(C)(C)C2 2.2%
CCc1nc(N2CCN(c3nc(C)cc(C)n3)CC2)c2oc3ccccc3c2n1 -4.81%
CC1CN(S(=O)(=O)c2ccccc2)C(C)CN1S(=O)(=O)c1ccccc1 (stereo not drawn) 1.71%
Cc1ccc(C(=O)N2CCN(C3CCCCC3)CC2)s1 -2.79%
O=C(NC1CCCCC1)c1ccc(CNc2c(N3CCOCC3)c(=O)c2=O)cc1 -0.69%
CCOc1ccc(C(=O)NCCCN2CCCC2=O)cc1 -9.62%
O=c1[nH][nH]c(C(F)(F)F)c1C=NCc1ccccc1Cl -12.4%
CCOC(=O)c1ccc(COC(=O)CCc2nc(-c3ccccc3)c(-c3ccccc3)o2)cc1 -0.92%
O=C1CSC(c2ccc(Cl)cc2)N1 (stereo not drawn) -2.99%
COC(=O)C1C(=O)NCC1c1ccc(C)cc1 (stereo not drawn) 8.67%
COc1ccc(C)cc1NC(=O)CCS(=O)(=O)c1cccc2nonc12 24.9%
O=C(CCn1c(SCC(=O)c2ccccc2)nc2ccccc2c1=O)NCc1ccc(F)cc1 -1.87%
Cc1cccc(N2CCN(S(=O)(=O)c3ccc4[nH]c(=O)c(=O)[nH]c4c3)CC2C)c1 (stereo not drawn) -6.46%
CC(C)(C)NC(=O)CN(Cc1cccs1)C(=O)CNS(=O)(=O)c1ccccc1 -7.23%
O=C(CN1CCN(C(=O)c2ccco2)CC1)Nc1ccc2c(c1)OCO2 -13.2%
COc1ccc(O)c(C(=O)c2cnc3onc(C(C)C)c3c2)c1 -2.11%
CCCCN1C(=O)CC(N2CCOCC2)C1=O (stereo not drawn) 4.69%
COc1ccc(N(CC(=O)NC2CCCCC2)S(=O)(=O)c2c(C)[nH]c(=O)[nH]c2=O)cc1 8.86%
COc1ccccc1Nc1nc(N)nc(CN(C)C2CCCCC2)n1 -1.79%
Cc1ccc(S(=O)(=O)N2CCN(Cc3cccc(C)c3O)CC2)cc1 -1.32%
COC(=O)c1cccc(-n2[nH]nnc2=S)c1 8.73%
COCCCNC(=O)C1CC(=O)N(CCc2ccccc2)C1 (stereo not drawn) 7.75%
Cn1c(CC(=O)Nc2ccccc2)nnc1SCC(=O)c1ccccc1 -6.46%
Cc1cccc(NC(=O)CN2C(=O)CNC2=O)c1 7.39%
COc1ccc(C(=O)NNC(=O)c2cnccn2)cc1[N+](=O)[O-] -1.41%
COc1ccc(CCN(C)CCN2C(=O)c3ccccc3C2=O)cc1OC -0.63%
CC(=O)Nc1ccccc1OC(=O)N1CCOCC1 -4.74%
CCOc1cccc(NC(=O)Cn2nc(-c3ccc4c(c3)OCCO4)ccc2=O)c1 -4.23%
CCOc1ccc(NC(=O)CCS(=O)(=O)c2ccc3c(c2)CCCN3C(=O)CC)cc1 19.3%
Cc1ccc(OCC(=O)Nn2cnc3ccccc32)cc1 13.2%
Cc1cccc(C)c1NC(=O)CSc1nnc(-c2ccccc2)n1Cc1ccc2c(c1)OCO2 3.72%
CCOC(=O)N1CCN(Cc2nc(N)nc(Nc3ccc(C)cc3)n2)CC1 17.1%
CSc1ccccc1NC(=O)c1cc(C2CC2)on1 5.92%
COn1c(=O)c(=O)n(OC)c2ccccc21 3.76%
O=C(COc1ccc(Cl)cc1)Nc1ccccc1CO 2.06%
Nn1c(SCC(=O)NC2CCCC2)nnc1-c1ccccc1F -0.95%
Cc1ccc(-c2csc(NC(=O)c3cccs3)n2)cc1 -11.7%
CC(CN1CCOCC1)c1ccccc1 (stereo not drawn) 7.1%
COC(=O)Nc1ccc(S(=O)(=O)N2CCN(CCN3C(=O)C4C5C=CC(C5)C4C3=O)CC2)cc1 (stereo not drawn) 7.92%
COC(C)(C)[C@]12CC(O)(C(C)C)ON1[C@H]1CCCCC1N2O (stereo partly drawn) 0.57%
CC1CC(C)CN(C(=O)CSc2nnc(CSc3ncccn3)n2C)C1 (stereo not drawn) -0.18%
CCOc1ccc(-c2nc(C)sc2CC(=O)O)cc1 -1.47%
COc1ccc(-n2cnc3cc(NCc4ccco4)ccc32)cc1 4.4%
Oc1ccccc1CNc1ncc(Br)cc1Br -10.8%
O=c1c2ccccc2nc(N/N=C/c2ccccc2)n1O 6.82%
CCCOc1cccc(C(=O)Nc2nnn(CCC)n2)c1 -6.61%
CC(=O)Nc1ccc(S(=O)(=O)N2CCN(C3CCCCCCC3)CC2)cc1 0.06%
O=C(Nc1ccc(Sc2ccc(Br)cc2)cc1)c1ccco1 5.67%
CCC1(C)Cc2c(sc3nc(SC)nc(N)c23)CO1 (stereo not drawn) 14.2%
CC(C)C(=O)NC(NC(=S)NC1CCS(=O)(=O)C1)C(Cl)(Cl)Cl (stereo not drawn) 0.31%
CC(C)NC(=O)CSc1ccccc1C(=O)NCc1ccc2c(c1)OCO2 6.02%
Cc1cc(C)n(C(=O)CCNC(=O)c2ccccc2Cl)n1 -5.37%
COc1ccc(N2CCN(C(=O)CNC(=O)c3ccc(C(C)(C)C)cc3)CC2)cc1 0.23%

inhibition, active:
CCOC(=O)c1c(C)nc2c(c1C)c(=O)oc1ccccc12 43.4%
